Screening results deposited in PubChem BioAssay by The Scripps Research Institute Molecular Screening Center.
Most compounds without a hit are left out; they make up all but 1.9% or so of the library.
LYPLA1 inh – blocks human lysophospholipase 1, a PME1 counter-screen. recombinant LYPLA1, FP-Rh probe fluorescence polarization. O75608. actives 0.16% (n = 320,000). inhibition, % at 5.9 µM;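 active = inhibition above the mean of all tested compounds plus 3 SD, set per campaign, cut at about 14% in these data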;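 note: inhibitors block serine hydrolase probe labeling of LYPLA1 so polarization falls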
Target sequence (O75608 whole entry, looked up): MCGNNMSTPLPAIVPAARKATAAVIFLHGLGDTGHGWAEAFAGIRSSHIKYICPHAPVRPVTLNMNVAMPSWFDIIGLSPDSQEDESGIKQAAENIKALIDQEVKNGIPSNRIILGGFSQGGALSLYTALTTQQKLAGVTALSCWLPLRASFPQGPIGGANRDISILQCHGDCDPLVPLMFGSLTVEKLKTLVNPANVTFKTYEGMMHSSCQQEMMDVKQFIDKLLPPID
LYPLA2 inh – blocks human lysophospholipase 2, a PME1 counter-screen; recombinant LYPLA2, FP-Rh probe fluorescence polarization; AID 2177; actives 0.38% (n = 320,000); O95372; inhibition, % at 5.9 µM;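 active = inhibition above the screen-wide mean plus 3 SD, limit set per campaign, cut at about 26% in these data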
PREPL inh – inhibits the human prolyl oligopeptidase-like enzyme; AID 2751; recombinant PREPL, fluorescence polarization activity-based probe; actives 0.68% (n = 320,000); inhibition, % at 5.96 µM
GSTO1 inh – counter-screen for RBBP9 inhibitors: inhibitors of human GSTO1 | recombinant GSTO1, activity-based probe fluorescence polarization | P78417 | AID 1974 | actives 1.1% (n = 300,000) | inhibition, % at 5.96 µM;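 active = inhibition above the campaign mean inhibition plus 3 SD, cut at about 35% in these data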
Target sequence (P78417 whole entry, looked up): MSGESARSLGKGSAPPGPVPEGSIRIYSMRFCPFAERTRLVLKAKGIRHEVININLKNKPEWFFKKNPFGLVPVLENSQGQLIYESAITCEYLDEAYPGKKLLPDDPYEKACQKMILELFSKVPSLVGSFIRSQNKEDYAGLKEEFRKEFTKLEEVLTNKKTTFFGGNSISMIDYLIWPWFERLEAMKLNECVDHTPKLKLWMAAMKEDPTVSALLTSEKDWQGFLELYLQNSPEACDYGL
Fam108B counter – blocks mouse Fam108B hydrolase in RBBP9 counter-screen. recombinant Fam108B, FP-Rh probe fluorescence polarization. inhibition, % at 9.51 µM. actives 0.33% (n = 300,000). AID 1947;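 active = inhibition above the screen mean inhibition plus 3 SD, computed separately per campaign, cut at about 18% in these data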;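 note: inhibitors lower polarization as less probe binds the enzyme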
PME-1 primary – PME-1 (human) inhibition. recombinant PME-1, FP-Rh probe fluorescence polarization. inhibition, % at 5.9 µM. actives 0.53% (n = 320,000). Q9Y570. AID 2130;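 active = inhibition above the campaign mean of all compounds plus 3 SD, cut at about 26% in these data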;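 note: competitive labeling of PME-1 active site by serine hydrolase directed probe; inhibitors block probe labeling so polarization falls and inhibition rises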
PREPL inh cf – human PREPL inhibition, confirmation; inhibition, % at 5.96 µM; actives 67% (n = 2,000); recombinant PREPL, fluorescence polarization activity probe; shares compounds with PREPL inh
Large screens that a line does not name were inactive (follow-up assays come after a bar, where shown). Cut-off read from the data, not from the text of the source, unless noted: active = inhibition above about 43%; inactive = the rest.

C[C@H]1CN([C@@H](C)CO)C(=O)Cc2cc(NS(C)(=O)=O)ccc2O[C@@H]1CN(C)Cc1ccc(Cl)c(Cl)c1	PREPL inh 47.2 (no result: LYPLA1 inh, LYPLA2 inh, GSTO1 inh, Fam108B counter, PME-1 primary) | PREPL inh cf inactive
N#Cc1nc(COc2ccc(-c3ccccc3)cc2)oc1NCCCN1CCOCC1	PREPL inh 45 | PREPL inh cf inactive
O=C(COc1ccccc1Cl)NCCCNC(=O)c1cccnc1	none
O=C(NNC(=O)c1cccc2ccccc12)c1ccccc1O	none
COc1ccc(C2c3ccc4ccccc4c3Oc3ncn(CCN4CCOCC4)c(=N)c32)cc1OC (stereo not given)	PREPL inh 46.2 | PREPL inh cf inactive
Fc1ccc(-n2c(Cn3nnc4ccccc43)n[nH]c2=S)cc1	none
C#CCOCCOCCOCCNc1nc(N2CCN(C(=O)CCCCCCCCCCNC(=O)[C@H]([C@@H](C)CC)n3cc(CCCCCN)nn3)CC2)nc(N2CCN(C(=O)CCCCCCCCCCNC(=O)[C@H](CO)n3cc(CCCCCN)nn3)CC2)n1	PREPL inh 50 | PREPL inh cf 51
CN(C)S(=O)(=O)c1ccc(C(=O)NCc2nnc(SCC(=O)c3ccccc3)o2)cc1	none
O=C(O)/C=C/c1cn(-c2ccccc2)nc1-c1cccc([N+](=O)[O-])c1	none
O=C(C[C@H]1C/C=C\CC[C@H](Cc2ccc(F)cc2)C(=O)O[C@H](c2ccccc2)CNC1=O)N[C@H](CO)Cc1ccccc1	none (no result: LYPLA1 inh, LYPLA2 inh, GSTO1 inh, Fam108B counter, PME-1 primary)
O=C(c1ccoc1)N1CCCC(N2CCN(c3cccc(C(F)(F)F)c3)CC2)C1 (stereo not given)	none
Cc1ccc(C(=O)Oc2cc(C)n(C)c(=O)c2)cc1	PREPL inh 47.3 | PREPL inh cf inactive
CCC(CO)Oc1cc(NCc2ccccc2C(F)(F)F)c2ncn(C(C)C)c2c1 (stereo not given)	PREPL inh 48 (no result: LYPLA1 inh, LYPLA2 inh, GSTO1 inh, Fam108B counter, PME-1 primary) | PREPL inh cf inactive
O=C1c2c(O)cccc2C(C2OC(CO)[C@@H](O)[C@H](O)[C@H]2O)c2cc(CO)cc(O)c21 (stereo not given in full)	none (no result: GSTO1 inh, Fam108B counter)
CCC(CO)Oc1cc(NCc2ccccc2F)c2ncn(C(C)C)c2c1 (stereo not given)	none (no result: GSTO1 inh, Fam108B counter)
Cc1ccc(S(=O)(=O)NCC(=O)OCC(=O)Nc2cccc(S(=O)(=O)NC3=NCCCCC3)c2)cc1C	none
NS(=O)(=O)c1ccc(CNC(=O)c2scc3c2CCCC3)cc1	none
CCOC(=O)C1=C(CS(=O)(=O)c2ccc(C)cc2)NC(=O)NC1c1cc(OC)c(OC)c(OC)c1 (stereo not given)	PREPL inh 45.2 | PREPL inh cf inactive
CC(C)(C)[C@H]1COC(=O)[C@H](Cc2ccc(F)cc2)CC/C=C/C[C@@H](CC(=O)N[C@H](CO)Cc2ccccc2)C(=O)N1	PREPL inh 45.9 (no result: LYPLA1 inh, LYPLA2 inh, GSTO1 inh, Fam108B counter, PME-1 primary) | PREPL inh cf 49.4
CCN(CC)CCCN1C=C2C(=O)C(C)(OC(=O)C3CCCC3)C(=O)C=C2C=C1c1ccsc1 (stereo not given)	PREPL inh 43 | PREPL inh cf inactive
Cc1ccc(Nc2nc(NCCO)c3ccccc3n2)cc1C	PREPL inh 55.8 | PREPL inh cf 50.1
COc1ccc(C2CC(c3cccc(Cl)c3)n3nc(N)nc3N2)cc1 (stereo not given)	PREPL inh 54.6 | PREPL inh cf 57.0
O=c1[nH]c(CN2CCN(c3ccc([N+](=O)[O-])cc3)CC2)nc2ccsc12	PREPL inh 46.1 | PREPL inh cf inactive
O=C(N/N=C/c1ccc(OCc2ccccc2)cc1)c1cc[n+](Cc2ccccc2)cc1	PREPL inh 52.8 | PREPL inh cf inactive
COc1ccccc1NC(=O)Nc1nc(CC(=O)Nc2ccc(F)cc2)cs1	none
CC1CCC(C(C)C)C(OC(=O)Cn2c(-c3ccc(Br)cc3)[n+](C)c3ccccc32)C1 (stereo not given)	PREPL inh 48.8 | PREPL inh cf 43.7
O=c1cc(-c2ccc(O)cc2)oc2c(-c3c(O)cc(O)c4c(=O)cc(-c5ccc(O)cc5)oc34)c(O)cc(O)c12	PREPL inh 50.6 (no result: LYPLA1 inh, LYPLA2 inh, GSTO1 inh, Fam108B counter, PME-1 primary) | PREPL inh cf inactive
O=C1/C(=C/c2ccccc2)SC(=S)N1N1C(=O)C2CC2C1=O (stereo not given)	none
O=C(Nc1ccccc1)C1=C[C@@H](c2coc3ccccc3c2=O)C[C@@H](OCc2ccc(CO)cc2)O1	PREPL inh 48.6 | PREPL inh cf 47.9
Cc1cc(F)ccc1NC(=O)c1cccnc1	none
O=C(Nc1ccccc1)Nc1cccc(Cl)c1Cl	none
CCCCn1c(N)c(N(C)C(=O)c2c(C)nn(-c3ccccc3)c2C)c(=O)[nH]c1=O	none (no result: LYPLA1 inh, LYPLA2 inh, GSTO1 inh, Fam108B counter, PME-1 primary)
C/C(=C\c1ccccc1F)C1Nc2cccc3cccc(c23)N1	none (no result: GSTO1 inh, Fam108B counter)
O=C(C1=C[C@H](c2ccc(C(F)(F)F)cc2)C[C@H](OCc2ccc(CO)cc2)O1)N1CCCCCCC1	none
O=C1NN(c2ccccc2)C(=O)/C1=C\c1cccc(OC(=O)c2cccs2)c1	PREPL inh 57.0 | PREPL inh cf inactive
CCc1ccc(C2CC(c3ccc(Cl)cc3)n3nc(N)nc3N2)cc1 (stereo not given)	PREPL inh 45.1 | PREPL inh cf 49.5
CCC(=O)N1CCN(c2ccc(NC(=O)COc3ccc(CC)cc3)cc2)CC1	PREPL inh 44.7 | PREPL inh cf 47.6
C/C=C(\C)CN1CCCC(N(C)CCc2ccc(OC)c(OC)c2)C1 (stereo not given)	none
Cn1c(NC(=O)C[n+]2cc(-c3ccc(Cl)cc3)n3c2CCC3)cc(=O)n(C)c1=O	PREPL inh 43.1 | PREPL inh cf 45.5
Cc1ccc(C2(C)NC(=O)N(CC(=O)Nc3ccc4[nH]c(=O)[nH]c4c3)C2=O)cc1 (stereo not given)	PREPL inh 46.5 | PREPL inh cf inactive
COc1ccc(CSc2ccc(-c3nc4ccccn4c3NCc3ccccc3)cc2OC)cc1	PREPL inh 49 | PREPL inh cf inactive
CCOC(=O)CNC(=O)c1ccc(Br)s1	none
CC1CCN(Cc2c(O)ccc3c(=O)c(-c4nc5ccccc5s4)c(N)oc23)CC1	PREPL inh 44.5 | PREPL inh cf inactive
CCC1(C)NC(C(=O)O)Cc2c1[nH]c1ccccc21 (stereo not given)	none
N#Cc1ccc(CN2CCN(C(=O)c3ccc(S(=O)(=O)NCc4ccco4)cc3)CC2)cc1	PREPL inh 50.4 (no result: GSTO1 inh, Fam108B counter) | PREPL inh cf inactive
CCN1CCCC1CNC(=O)c1ccc2c(c1)NC(=O)/C(=C\c1ccc(OC)c(OC)c1)S2 (stereo not given)	PREPL inh 56 | PREPL inh cf 61
O=C(N/N=C1\CCCc2c1[nH]c1ccc(Cl)cc21)c1ccncc1	PREPL inh 45.4 | PREPL inh cf 55.1
CO/N=C/c1ccc(N2CCCC2)c([N+](=O)[O-])c1	none
CCc1nnc(NC(=O)CSc2nnc(Cc3ccccc3)n2Cc2ccccc2)s1	none
COC/C=C/C1=CC2=CC(=O)C(C)(OC(=O)c3cccs3)C(=O)C2=CO1 (stereo not given)	none
C=CCSC1=N/C(=C\c2ccc3c(c2)OCO3)C(=O)S1	none
